{"source": "PubChem BioAssay AID1259373", "about": "(The Scripps Research Institute Molecular Screening Center, 2018)", "assay": "AlphaScreen optical interference compounds, dose response, counter-screen, biochemical, HTS (AID 1259373)", "settings": "AlphaScreen optical interference counterscreen, cell-free", "note": "The other results are listed elsewhere or left out. Values without a mark were called inactive. No rule for the calls is given here.", "data": [{"smiles": "CCOC(=O)C1C2NC(=S)N(CC)C1(C)Oc1ccc(Cl)cc12", "note": "(stereo unspecified)", "values": [{"measurement": "IC50", "result": "> 8.6", "unit": "µM"}]}]}
